PubChem BioAssay (Tox21)
Results filed as inconclusive are left out. Active and inactive are the calls of the source. The call rests on the fitted dose curve; in most records, active means well fitted curve in the direction sought with a large enough effect in the repeat runs; inconclusive means weak or mixed curves; inactive means no such curve, though single readings can be large; an effect the other way counts as inactive or inconclusive.

Legend:
[1] = qHTS assay to identify small molecule agonists of the RXR signaling pathway - cell viability counter screen (AID 1159529); further: nearly all actives have a fitted effect of over 50% in size; further: potency means the concentration at half of the fitted maximal effect; on activity change, negative = cytotoxicity: series mostly up to about 77 µM
How it was run: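 Luminescence from CellTiter-Glo (30 min, RT) measured viability in the same wells as the beta-lactamase reporter readout. Cells: GeneBLAzer RXR-alpha HEK 293T, 2% charcoal-stripped FBS. Compound exposure 16 hr, 37 C.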

[2] = qHTS assay to identify small molecule antagonists of the retinoid acid receptor (RAR) signaling pathway - cell viability counter screen (AID 1159551); further: nearly all actives have a fitted effect of over 35% in size
How it was run: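 Viability of C3RL4 cells is quantified from ATP by luminescence after 6 h treatment at 37 C with compounds and 1 uM retinol.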

[3] = qHTS assay to identify small molecule antagonists of the retinoic acid receptor (RAR) signaling pathway (AID 1159552; further: nearly all actives have a fitted effect of over 50% in size; further: potency means the concentration at half of the fitted maximal effect)
How it was run: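 Luminescence from a RARE luciferase reporter in C3RL4 cells served as read-out. Cells received compounds together with 1 uM final retinol and incubated 6 hr at 37 C before detection reagent was added for 30 min at room temperature.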

[4] = qHTS assay to identify small molecule agonists of the retinoic acid receptor (RAR) signaling pathway (AID 1159553); further: potency means the concentration at half of the fitted maximal effect
How it was run: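 Compounds dissolved in DMSO were pinned onto C3RL4 cells seeded the previous day, and plates were held 6 hr at 37 C. RARE-driven luciferase output was then read by luminescence.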
On the % scale 0 is the no-effect control and ±100 the full control effect.

O=C1CC[C@@H](C(=O)O)N1
inactive: Potency [1] | Potency [2] | Potency [3] | Potency [4]

CCC(C)(C)C(=O)O
inactive: Potency [1] | Potency [2] | Potency [3] | Potency [4]

O=C1[C@@H]2[C@H]3CC[C@H](C3)[C@@H]2C(=O)N1CCCCN1CCN(c2ncccn2)CC1
inactive: Potency [1] | Potency [2] | Potency [3] | Potency [4]

COc1ccc(C)cc1
inactive: Potency [1] | Potency [2] | Potency [3] | Potency [4]

Cc1ccc(N(CCO)CCO)cc1
inactive: Potency [1] | Potency [2] | Potency [3] | Potency [4]

Cc1cc(CCC(=O)OCCOCCOCCOC(=O)CCc2cc(C)c(O)c(C(C)(C)C)c2)cc(C(C)(C)C)c1O
inactive: Potency [1] | Potency [2] | Potency [3] | Potency [4]

O=C(c1ccccc1)c1ccc(O)cc1
inactive: Potency [1] | Potency [2] | Potency [3]

CC(C)(O)CCc1ccccc1
inactive: Potency [1] | Potency [2] | Potency [3] | Potency [4]

CCCCCCCCCCCSCC(=O)O
active: Potency [1] 19.5 µM
inactive: Potency [2] | Potency [3] | Potency [4]

CCO[Si](C)(CCCOCC1CO1)OCC (configuration not stated)
inactive: Potency [1] | Potency [2] | Potency [3] | Potency [4]

Nc1ccc(S(=O)(=O)NCc2ccccc2)cc1
inactive: Potency [1] | Potency [2] | Potency [3] | Potency [4]

CCNc1nc(N)nc(Cl)n1
inactive: Potency [1] | Potency [2] | Potency [4]
active: Potency [3] 21.7 µM

CCC1CCC(CCC(=O)O)C1 (configuration not stated)
inactive: Potency [1] | Potency [2] | Potency [3] | Potency [4]

O=C(NC(Cc1cc(=O)[nH]c2ccccc12)C(=O)O)c1ccc(Cl)cc1 (configuration not stated)
inactive: Potency [1] | Potency [2] | Potency [3] | Potency [4]

COC(=O)CC(C(C)=O)C(=O)OC (configuration not stated)
inactive: Potency [1] | Potency [2] | Potency [3] | Potency [4]

Oc1ccc2c(c1)Cc1ccccc1-2
active: Potency [4] 13.7 µM
inactive: Potency [1] | Potency [2] | Potency [3]

O=C1OC[C@H](Cc2cccc(O)c2)[C@H]1Cc1cccc(O)c1
inactive: Potency [1] | Potency [2] | Potency [3] | Potency [4]

CCC(Cl)CC(Cl)C(Cl)C(Cl)C(Cl)C(C)Cl (configuration not stated)
active: Potency [4] 0.133 µM
inactive: activity change, negative = cytotoxicity [1] -9.76% [at 15.8 µM] | activity change, negative = cytotoxicity [2] 0.117% [at 19 µM] | activity, negative = inhibition [3] 84.9% [at 19 µM]

CCC(=O)OCc1ccc(OC)cc1
inactive: Potency [1] | Potency [2] | Potency [3] | Potency [4]

CCOCCC(=O)OCC
inactive: Potency [1] | Potency [2] | Potency [3] | Potency [4]

COc1ccc(C2C(=O)c3ccccc3C2=O)cc1
inactive: Potency [1] | Potency [2] | Potency [3] | Potency [4]

COc1cc(S(=O)(=O)Nc2ccccc2)c(OC)cc1N
inactive: Potency [1] | Potency [2] | Potency [3] | Potency [4]

Cc1ccc(NC(=O)N(C)C)cc1NC(=O)N(C)C
inactive: Potency [1] | Potency [2] | Potency [3] | Potency [4]

O=C1c2ccccc2C(=O)c2c(O)ccc(O)c21
inactive: Potency [1] | Potency [2] | Potency [3] | Potency [4]

Nc1ccn([C@H]2CS[C@@H](CO)O2)c(=O)n1
inactive: Potency [1] | Potency [2] | Potency [3] | Potency [4]

CC(O)Cn1cnc2c1c(=O)n(C)c(=O)n2C (configuration not stated)
inactive: Potency [1] | Potency [2] | Potency [4]

CC(C)(C)C(O)/C=C/c1ccc2c(c1)OCO2 (configuration not stated)
active: Potency [4] 29.8 µM
inactive: Potency [1] | Potency [2] | Potency [3]

CC(C)C(=O)OCCOc1ccccc1
inactive: Potency [1] | Potency [2] | Potency [3] | Potency [4]

CC(C)(C)S
inactive: Potency [1] | Potency [2] | Potency [3] | Potency [4]

CC(=O)OCC1=C(C(=O)O)N2C(=O)[C@@H](NC(=O)CSc3ccncc3)[C@H]2SC1
inactive: Potency [1] | Potency [2] | Potency [3] | Potency [4]

CC(=O)c1ccc[nH]1
inactive: Potency [1] | Potency [2] | Potency [3] | Potency [4]
